Measured values as given in PubChem BioAssay AID1347426 (Functional Genomics Laboratory (NCATS/FGL), 2020).
Among all 31,000 sequences or so, about 1,400 (4.5%) were called active.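 The calls were made as follows: active = median seed-adjusted z-score above 1 or below -1; inactive = the rest.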 The full list was thinned out, with actives kept by preference.

Test: Novel Modifiers of Survival Motor Neuron (SMN) Protein: Gene Identification via Genome-wide siRNA Screen;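 also: luminescence tracks full-length SMN protein made from the SMN2 reporter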
Settings: HEK293T SMN2-luciferase reporter, siRNA knockdown, 72 h; actives lie on both sides
How it was run: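 siRNA screen, 10418 genes ×3 siRNAs; 1 pmol/well, lipid reverse transfection into HEK293T SMN2-luc reporter line. 72 h, 37 °C, 5% CO2; ONE-Glo readout. Data: neg-ctrl normalized, log10, MAD; hit = MAD >1.0 or < -1.0.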
In the case of CAAAAAUGAUUGCGAAUGATT against APOL4, the median seed-adjusted z-score is reported as -0.54 (inactive). In the case of CCAAAAUGUUUCAUCCAAATT against UBE2B, the median seed-adjusted z-score is reported as 0.333 (inactive). With CAAGCUCCAUUUUGAAUCATT against SRR the median seed-adjusted z-score was -0.256 (inactive). In the case of GGAUGCACUUCUAAACUCATT against AKR1D1, the median seed-adjusted z-score is reported as 0.211 (inactive). With GAGCUGCAACUGACAUCUUTT against PLTP the median seed-adjusted z-score was 1.09 (active). With GGCCUACAGCAACAAUGGATT against PCDH24 the median seed-adjusted z-score was 0.345 (inactive). For GAAGGAGCAGGAUUACCAATT against TMED4, the median seed-adjusted z-score was -0.895 (inactive). For UGGGAAUGGUAGAAACAAATT against PPIL1, the median seed-adjusted z-score was 0.166 (inactive). With CCUGCAAGCUGUCAACUUUTT against PRKACA the median seed-adjusted z-score was -0.137 (inactive). In the case of GAAUCUCUGUAGCCGAUGATT against CPA1, the median seed-adjusted z-score is reported as -0.187 (inactive). In the case of UCCCAGUGAUUAUACGUUATT against ARPC4, the median seed-adjusted z-score is reported as -0.211 (inactive). With GGAAAUUAUGUAGAACCGATT against ALDH7A1 the median seed-adjusted z-score was -0.406 (inactive). For GCACUUAUGCUGAUGAAGATT against ZNF398, the median seed-adjusted z-score was 0.119 (inactive). In the case of GCAGCUAUCUCUGUACAGATT against MAPK8IP3, the median seed-adjusted z-score is reported as 0.734 (inactive). In the case of CCAUGUGAGUGUAAGCAGUTT against ZNF490, the median seed-adjusted z-score is reported as 0.00954 (inactive). For AGGGCUAUCUGGUAUCUGUTT against SNRPF, the median seed-adjusted z-score was -2.66 (active). For ACAGAACUCGGGACCUUUUTT against H6PD, the median seed-adjusted z-score was 0.069 (inactive). For GCCUCACAGGUGCAUCAUATT against TSC2, the median seed-adjusted z-score was 1.11 (active). For CACUUAUUCUGGUCCUUCATT against ELOVL3, the median seed-adjusted z-score was 0 (inactive). With GAGAUGAACCGGAACAUCATT against LOC650864 the median seed-adjusted z-score was 0.214 (inactive). With CAAUAUGCCUUUCUCUACATT against DNASE1L3 the median seed-adjusted z-score was 0.0678 (inactive). For CAAAAUGCAUUAGCUGAAATT against VIP, the median seed-adjusted z-score was 1.52 (active). With CAAAUCCUAUAGUAUAACATT against RPS6KC1 the median seed-adjusted z-score was 0.344 (inactive). With CAACAACCCUUAUCGUAAATT against POLQ the median seed-adjusted z-score was 0.203 (inactive). For GGUCGAAGCUGUGCAAGGATT against TPPP, the median seed-adjusted z-score was -0.16 (inactive). With GAGUUACAGCUGAUCAAAATT against VPS26A the median seed-adjusted z-score was -1.55 (active). With CGCUUAAGCCUUCCAACAATT against POLR2A the median seed-adjusted z-score was -3.81 (active). In the case of GGAGAUCGUUCUGCACAGATT against PAEP, the median seed-adjusted z-score is reported as -0.0632 (inactive). For GCAUCGACAUGUCCUGGGATT against PUF60, the median seed-adjusted z-score was 2.26 (active). With GCUGUGCUAUGGGAGUUAATT against ADH1A the median seed-adjusted z-score was 0.624 (inactive). For GAACUAUGGUGCUACUGGATT against ZNF449, the median seed-adjusted z-score was 0.178 (inactive). With GGGAAACGAUAUUCAUACATT against ADAMTS19 the median seed-adjusted z-score was -0.39 (inactive). With CGAUGGUUGACAAUCCAGATT against NDUFS5 the median seed-adjusted z-score was -1.35 (active). In the case of AGAUCUCCAUGGUCAGGAUTT against ACCN4, the median seed-adjusted z-score is reported as -0.512 (inactive). In the case of GAAGAAUAGUGAUGCUCGATT against GRIA1, the median seed-adjusted z-score is reported as 0.927 (inactive). For AGAUCUAUGAGAUUGAACATT against PRKAG3, the median seed-adjusted z-score was -1.03 (active). In the case of GAUAUUUGAUUGAUGUAGATT against DUSP11, the median seed-adjusted z-score is reported as -0.0184 (inactive). For GCACCAAGCAUUAUGAAAATT against SDCBP, the median seed-adjusted z-score was 0.0325 (inactive). For GGACAACGAUAACCGAUCATT against CA1, the median seed-adjusted z-score was 0.262 (inactive). For CCGCUGAACCUGUUGAAGATT against SGMS2, the median seed-adjusted z-score was -0.492 (inactive). For CAACCUUUCACUGCAAUGATT against NAT8, the median seed-adjusted z-score was -0.228 (inactive). In the case of GCAAACAAGUGAUAGUGAUTT against RBM11, the median seed-adjusted z-score is reported as -0.0341 (inactive). With GAAUAUAUCUAAAUCGCAUTT against RORA the median seed-adjusted z-score was -0.144 (inactive). In the case of GCAUAAAACUGAAGGUGGATT against PTPRN, the median seed-adjusted z-score is reported as -0.272 (inactive). In the case of UCAACAUCGUCUACCAGGATT against SCNN1D, the median seed-adjusted z-score is reported as -1.8 (active). In the case of CAACCACCAUCUGACCUUUTT against MMP15, the median seed-adjusted z-score is reported as -0.0489 (inactive). With GCAUCAGCUUCGAUGAGUATT against S100A16 the median seed-adjusted z-score was 0.24 (inactive). With AACUUGUAUUCUUAGGUUUTT against SAR1A the median seed-adjusted z-score was 0.0213 (inactive). For CAAUAAGGCUCAUGCACAATT against GNAQ, the median seed-adjusted z-score was -1.23 (active). In the case of GCUCUACUAUUUCUACGAUTT against SPPL2B, the median seed-adjusted z-score is reported as 0.0324 (inactive). In the case of CAUUGAGAAUAAUAACAGATT against PPP3CA, the median seed-adjusted z-score is reported as 0.74 (inactive). In the case of GCUCCACACUGAUGAAUCATT against ZNF250, the median seed-adjusted z-score is reported as -0.00985 (inactive). With GCAUUGCCGAGAUCCAUGATT against PIK3R2 the median seed-adjusted z-score was 0.421 (inactive). In the case of CCUCAAGCCUGUAGAAGAATT against SMNDC1, the median seed-adjusted z-score is reported as -1.54 (active). With GGAUCUUGAAUUCAACUAUTT against TLR8 the median seed-adjusted z-score was 0 (inactive). In the case of AGAUGAGCCUAUACAGCGATT against TRIM9, the median seed-adjusted z-score is reported as -0.437 (inactive). In the case of CCGAAUCAUUAUGCACCAATT against OCLN, the median seed-adjusted z-score is reported as 0.232 (inactive). With GAACCAGGAGAGAAUAGAATT against PDGFRL the median seed-adjusted z-score was 0.0203 (inactive). For GCUUCUCAUGGGAUCAAAATT against PGCP, the median seed-adjusted z-score was 0.145 (inactive). With AAGCAUAAUUUGUACAGCUTT against NMNAT1 the median seed-adjusted z-score was 0.22 (inactive). For GGAGUUAGCACUAACAUAATT against NUP98, the median seed-adjusted z-score was 0.168 (inactive). In the case of GGAUGGUUGUGAGCCGCUATT against ZNF784, the median seed-adjusted z-score is reported as 0.291 (inactive). For CAACUGUUAUCAGAACGAUTT against ARFIP2, the median seed-adjusted z-score was 0.748 (inactive). For GGCCGUAACCUCAACCGUUTT against SNX33, the median seed-adjusted z-score was -0.246 (inactive). In the case of GGAGGACAAUCAGCAAGGATT against SPOCK2, the median seed-adjusted z-score is reported as 0.967 (inactive). With CAGCUGUUCUCAUAUGCUATT against ATP5G3 the median seed-adjusted z-score was 0 (inactive). In the case of GGAUGAUCAUGAGCGGCAATT against PHKG1, the median seed-adjusted z-score is reported as -0.153 (inactive). For GCCUACAUGUUUCUGCUGATT against RHO, the median seed-adjusted z-score was -0.267 (inactive). For CCACAGAGAUAAGCAGUCATT against IL15RA, the median seed-adjusted z-score was -0.0113 (inactive). For CAUUCACUUUGACACCAUATT against HSD17B7, the median seed-adjusted z-score was 0.0836 (inactive). For ACUUCUACACGUUUCCAAATT against THAP11, the median seed-adjusted z-score was -1.36 (active). For GCACAGUAGUCACCAAUGATT against FUCA2, the median seed-adjusted z-score was 0.562 (inactive). In the case of CCGGUAUUAGAAUCAAAGATT against POLS, the median seed-adjusted z-score is reported as -0.334 (inactive). For GCCCAUAGAGGGUUCAGAATT against CCNT1, the median seed-adjusted z-score was -0.72 (inactive). In the case of GGAUUCAUCCUUACCCUCATT against PPP2R4, the median seed-adjusted z-score is reported as 0.318 (inactive). With ACAUUUAGGUUGUAAACCATT against PLA2G12A the median seed-adjusted z-score was 0.139 (inactive). With GGCUGUCCUUAGUACCAGATT against CFTR the median seed-adjusted z-score was -1.23 (active). With GGUCCAUGGUGGAAGACGATT against MAL the median seed-adjusted z-score was 0.0733 (inactive). With CAAUGGAACUUUAGAUUAUTT against PCDHA11 the median seed-adjusted z-score was 0.582 (inactive). For UGAGGAUAGUGGGUCUGUATT against MEIS3, the median seed-adjusted z-score was 0.207 (inactive). For CCACCCUAGUUAGACAUCATT against ZNF419, the median seed-adjusted z-score was 0.0405 (inactive). With GCAUCCUUACAGCACUGCATT against XRCC3 the median seed-adjusted z-score was 0.332 (inactive). With GCUGCGUCUCCCUUCCAAATT against GP1BB the median seed-adjusted z-score was -0.711 (inactive). With GAGUGAGGACGGAAGAUCATT against APH1A the median seed-adjusted z-score was 0.741 (inactive). For GAUCCUAAAUCAUGACUUATT against COX6B1, the median seed-adjusted z-score was -0.706 (inactive). With UAAGAACACCGUUACCCAATT against NLGN4X the median seed-adjusted z-score was -0.1 (inactive). In the case of GCUUUACAUGGUUUUCGAATT against CASK, the median seed-adjusted z-score is reported as -0.422 (inactive). With CCAGACAGGAGGAACCAUATT against HDAC11 the median seed-adjusted z-score was 0.259 (inactive). With CUACUGUCCUGAUGUAUCATT against MYF5 the median seed-adjusted z-score was -0.786 (inactive). In the case of GAACCAACUCGGAUAUUGUTT against MEF2A, the median seed-adjusted z-score is reported as -0.0658 (inactive). In the case of GCACCUCUCUGCUAACUGUTT against PGC, the median seed-adjusted z-score is reported as 0.884 (inactive). For CUAUCAGGGAAAUUACGUATT against ZNF713, the median seed-adjusted z-score was -0.0652 (inactive). With CAAGAGAUAUCAUCGAUUATT against ZRANB3 the median seed-adjusted z-score was 0.0516 (inactive). With GCACCUAUAUUUACUACUUTT against TTC3 the median seed-adjusted z-score was -1.17 (active). In the case of CCCUAAUUCUUCGUCAUAATT against AMIGO2, the median seed-adjusted z-score is reported as -0.258 (inactive). For AGAGAAUCUCGAGGAUAUATT against ZNF74, the median seed-adjusted z-score was 1.17 (active). In the case of AGCACUGCAUGUUCACCGATT against KLHL25, the median seed-adjusted z-score is reported as -0.0146 (inactive). In the case of CAGUGCACAGUGAAACCAATT against ADAM11, the median seed-adjusted z-score is reported as 0.102 (inactive). With GGAAGAAUGUGGUUUGCGATT against GFOD2 the median seed-adjusted z-score was -0.0447 (inactive). In the case of GCCUAUCCUAGAACCAUCATT against KLK14, the median seed-adjusted z-score is reported as -0.0998 (inactive). With CUACAAAAGUUUUUCCAGATT against COX7A2L the median seed-adjusted z-score was 0 (inactive). For GGAAACGAUUAUUACAACUTT against LRRK2, the median seed-adjusted z-score was -0.671 (inactive). In the case of CAGUGUUCCUAUUAGAUGATT against LONP2, the median seed-adjusted z-score is reported as 1.52 (active). In the case of GAGCAUUAUGUUACACCAATT against TTC6, the median seed-adjusted z-score is reported as 0.234 (inactive). With GACUAAAGAUUCAGAUAAATT against TRIM13 the median seed-adjusted z-score was 0.712 (inactive). With GUACGAGACCUGUUCCAGATT against UCK2 the median seed-adjusted z-score was -1.51 (active). In the case of GAACUUGUCUUGCGCAAAATT against ZEB1, the median seed-adjusted z-score is reported as -0.163 (inactive). With GGUUGGUGUUCGAUGAGUATT against ANXA6 the median seed-adjusted z-score was -1.01 (active). With CCAUAACCGCCACACCCUUTT against GPR153 the median seed-adjusted z-score was -1.08 (active).
